Assay results: PubChem BioAssay (NCATS)
Records with an inconclusive call do not appear. A number with no mark means an inactive call. The source made the active and inactive calls. The call rests on the fitted dose curve; in most records, active means well fitted cell-killing curve with a large enough effect; inconclusive means small, poorly fitted or top-dose-only effect; inactive means flat fitted curve, though single readings scatter.

test: Cell Viability - LYMP2-022 (AID 987); conditions: LYMP2-022 lymphoblastoid cell viability; series mostly up to 92.2 µM; viability change, negative = cytotoxic: at the top concentration; further: nearly all actives have a fitted effect of over 55% in size;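 on viability change, negative = cytotoxic: 0% = DMSO alone and full effect = tetraoctylammonium bromide at 92 µM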
In short: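 Luminescent ATP read-out (CellTiter-Glo, 30 min, RT) after 24 hr, 37 C compound exposure of 2500 human lymphoblastoid cells/well in complete medium. Cytotoxicity taken as concentration-dependent ATP loss; AC50 from standard Hill equation.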
Potency means the concentration at half of the fitted maximal effect.

SMILES	viability change, negative = cytotoxic	Potency
Cc1ccc(OP(=O)(Oc2ccc(C)cc2)Oc2ccc(C)cc2)cc1	0.744%	
Oc1c(Cl)c(Cl)cc(Cl)c1Cl	-11.7%	
Nc1ccc(Cc2ccc(N)c(Cl)c2)cc1Cl	-7.38%	
CN(C)c1ccc(N(C)C)cc1		39.8 µM (active)
Brc1ccc(Oc2ccc(Br)cc2Br)c(Br)c1	-3.16%	
O=[N+]([O-])c1c(Cl)c(Cl)c(Cl)c(Cl)c1Cl	-14%	
CN1CSC(=S)N(C)C1		10 µM (active)
ClCC(Cl)Cl	-0.916%	
CC(C)Br	-12.6%	
O=[N+]([O-])c1ccc(O)c([N+](=O)[O-])c1	-7.85%	
CC(C)[N+](=O)[O-]	4.27%	
CCCC[N+](=O)[O-]	-15.3%	
Cc1cc(-c2cc(C)c(N)c(C)c2)cc(C)c1N	-21.8%	
CCN(N=O)C(N)=O	-14.9%	
N#CC(Cl)(Cl)Cl	-13.3%	
CCCCC(CC)COC(=O)c1ccc(C(=O)OCC(CC)CCCC)c(C(=O)OCC(CC)CCCC)c1 (configuration not stated)	-32.4%	
O=C(O)C(Br)CBr (configuration not stated)	-22.9%	
Nc1c(Br)cc([N+](=O)[O-])cc1[N+](=O)[O-]	-28.4%	
Cc1cc(C)cc(OP(=O)(Oc2cc(C)cc(C)c2)Oc2cc(C)cc(C)c2)c1	-5.76%	
O=C(O)C(Cl)Br (configuration not stated)	-9.16%	
COP(=S)(OC)SCn1nnc2ccccc2c1=O	-7.27%	
Nc1ccc([N+](=O)[O-])cc1N	-24.3%	
O=C(O)c1cccc(Cl)c1	-5.66%	
Cc1cc(N=Nc2ccccc2C)ccc1N	-10.1%	
OCCCCO	-13.6%	
O=[N+]([O-])c1cc(Cl)c(Cl)c(Cl)c1	-7.94%	
CC(C)(COCC1CO1)COCC1CO1 (configuration not stated)	-33.7%	
